The text below walks through data of PubChem BioAssay (NCATS).

Records with an inconclusive call do not appear. Unmarked numbers belong to inactive results. Activity calls are given as the source filed them. Calls come from the whole dose curve; as a rule, active = well fitted inhibition curve with a large enough effect; inconclusive = small, poorly fitted or top-dose-only effect; inactive = flat fitted curve, though single readings scatter.
% is set by controls: 0 for no effect and ±100 for the full control effect; potency is the fitted concentration of half-maximal effect.

The target in this experiment is Calcium and integrin-binding protein 1 (Homo sapiens) (UniProt Q99828). Kind of experiment: Primary qHTS for Identification of Calcium Integrin Binding Protein 1 (CIB1) Competitor (AID 1508620).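 For activity change, negative = inhibition: GST tagged CIB1 binding a fluorescein labelled alphaIIb integrin peptide tracer; top concentration of the series differs between compounds.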 To be noted: CIB1-GST / FITC-alphaIIb peptide fluorescence polarization; series mostly up to 114 µM; activity change, negative = inhibition: at the top concentration. The source says: Assay Provider: Ulhas P. Naik, PhD Sidney Kimmel Medical College Thomas Jefferson University, Philadelphia, PA Primary function of platelets is to maintain hemostasis. At the site of vascular injury, platelets adhere to adhesive proteins such as collagen and von Willebrand factor. Adherent platelets are activated and generate soluble platelet agonists such as thrombin, ADP and thromboxane A2. Following exposure of circulating platelets to these agonists, results in platelet shape change, granule secretion and activation of platelet integrin alphaIIb-beta3. Ligand binding to activated integrin alphaIIb-beta3 triggers outside-in signaling, leading to platelet aggregation, stabilization of platelet plug, and clot retraction. Upon atherosclerotic plaque rupture also causes platelet plug formation, which underlies a number of cardiovascular diseases such as myocardial infraction and stroke. A number of anti-platelet drugs such as aspirin, clopidogrel, prasugrel, vorapaxar, and eptifibatide are currently available to prevent the thrombotic complications. However, these anti-platelet agents have several limitations including inherent variability in individual responses, developing resistance, and serious bleeding side effects. For these reasons they are not suitable for long-term protection. Based on the experiences with current anti-platelet drugs, it appears that the most useful therapeutic approach is to intersect the secondary responses such as integrin outside-in signaling or recruitment of platelets by TxA2 and secreted ADP. Compounds, which can largely preserve the primary hemostatic function of platelets but inhibit secondary response will be most desired therapeutic agents for treatment of cardiovascular disease. CIB1 is a calcium integrin binding protein, which specifically interact with the alphaIIb subunit of integrin alphaIIb-beta3. Binding of CIB1 to alphaIIb regulates the outside-in signaling in platelets, which is needed for thrombus stabilization and thrombus growth. […] Therefore, we propose that discovery of a small molecule that can prevent the association of CIB1 and alphaIIb-beta3 will be a potential anti-platelet agent that can block the thrombus formation without undue effect on hemostasis. Reference: [1] Naik MU, Nigam A, Manrai P, et al. CIB1 deficiency results in impaired thrombosis: the potential role of CIB1 in outside-in signaling through integrin alpha IIb beta 3. J Thromb Haemost.
Chain of Calcium and integrin-binding protein 1 (Homo sapiens) (Q99828 whole entry, looked up): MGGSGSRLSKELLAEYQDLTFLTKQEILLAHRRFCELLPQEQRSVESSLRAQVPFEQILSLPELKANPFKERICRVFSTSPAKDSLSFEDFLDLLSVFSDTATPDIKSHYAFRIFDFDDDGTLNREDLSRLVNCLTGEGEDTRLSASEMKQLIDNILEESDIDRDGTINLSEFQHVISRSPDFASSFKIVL
PROTOCOL TABLES SEQUENCE No. (1, 2, 3, etc.); […] (e.g., Cells, Incubation, Reagent, etc.); VALUE and DESCRIPTION. 1; Reagent; 3 uL; Protein or buffer (4/3x) 2; Compound; 46 nL; Control inhibitor / compound library 3; Time; 15 min; Room temperature incubation 4; Reagent; 1 uL; Fluorescent labeled peptide (4x) 5; Time; 1000 rpm; Centrifuge 6; Time; 15 min; Room temperature incubation 7; Detection; Ex 480/ Em 540; ViewLux Fluorescence Read NOTES (numbers refer to sequence above) 1; Protein Mixture: C1B1-GST (final concentrations of 1 uM). […] 3; Room temperature incubation. 4; Fluorescent Labeled Peptide: FITC-aIIb (final concentration of 100 nM). Sequence of alphaIIb peptide: Acetyl-[…]-FITC (purity is 95.83%). 5; Centrifuge 1000 rpm (164 g) for 15 seconds. 6; Room temperature incubation. 7; ViewLux Fluorescent Polization Read: excitation = 480(20) / emission = 540(25) S and P; FITC Dichroic mirror.
A general note: qHTS replaces the single test concentration by a dilution series.
On to `OC[C@H]1O[C@@H]2O[C@H]3[C@H](O)[C@@H](O)[C@@H](O[C@H]4[C@H](O)[C@@H](O)[C@@H](O[C@H]5[C@H](O)[C@@H](O)[C@@H](O[C@H]6[C@H](O)[C@@H](O)[C@@H](O[C@H]7[C@H](O)[C@@H](O)[C@@H](O[C@H]8[C@H](O)[C@@H](O)[C@@H](O[C@H]1[C@H](O)[C@H]2O)O[C@@H]8CO)O[C@@H]7CO)O[C@@H]6CO)O[C@@H]5CO)O[C@@H]4CO)O[C@@H]3CO`, for which the “activity change, negative = inhibition” value is -6.2%.

Regarding `CO[C@]12C[C@@H](COC(=O)c3cncc(Br)c3)CN(C)[C@@H]1Cc1cn(C)c3cccc2c13`, the “activity change, negative = inhibition” value was -4.99%.

Consider `CCCCN1C[C@H](O)[C@@H](O)[C@H](O)[C@H]1CO`, for which the “activity change, negative = inhibition” value is 3.45%.

On to `CC(C)(C)NCC(O)COc1cccc2c1C[C@H](O)[C@H](O)C2` (stereo not given in full), for which the “activity change, negative = inhibition” value is -1.51%.

In the case of `CCCN(CCC)S(=O)(=O)c1ccc(C(=O)O)cc1`, the “activity change, negative = inhibition” value was 0.902%.

Turning to `CC(=O)OCC1=C(C(=O)O)N2C(=O)[C@@H](NC(=O)CSc3ccncc3)[C@H]2SC1`, the “activity change, negative = inhibition” value is -11.9%.

As to `C[N+]1(CC2COC(c3ccccc3)(C3CCCCC3)O2)CCCCC1` (stereo not given), the “activity change, negative = inhibition” value is 6.83%.

Regarding `CCN(CC)CCNC(=O)c1cc(Br)c(N)cc1OC`, the “activity change, negative = inhibition” value is -1.96%.

On to `O=C(NCCc1c[nH]c2ccccc12)c1cccnc1`, for which the “activity change, negative = inhibition” value is -3.09%.

For `CCOC(=O)C(C#N)=C(c1ccccc1)c1ccccc1`, the “activity change, negative = inhibition” value is -0.311%.

Consider `Cc1cccc(C)c1NC(=O)CN1CCCC1`, for which the “activity change, negative = inhibition” value was 3.03%.

On to `O=C(O)C(Cc1cc(I)c(O)c(I)c1)c1ccccc1` (stereo not given), for which the “activity change, negative = inhibition” value is 1.08%.

For the compound `CC(=O)Nc1ncc([N+](=O)[O-])s1`, the “activity change, negative = inhibition” value was 2.54%.

As for `O=C1[C@H](CC[C@H](O)c2ccc(F)cc2)[C@@H](c2ccc(O)cc2)N1c1ccc(F)cc1`, the Potency entry was “inactive”.

For `CCNC(=O)NCc1cccc(Cl)c1`, the “activity change, negative = inhibition” value is -2.14%.

Consider `c1ccc(CC2=NCCN2)cc1`, for which the “activity change, negative = inhibition” value was -0.722%.

`COc1cc(C(=O)N2CCCCCCC2)cc(OC)c1OC`: the “activity change, negative = inhibition” value was 1.91%.

On to `CCC1NC(=O)c2cc(S(N)(=O)=O)c(Cl)cc2N1` (stereo not given), for which the “activity change, negative = inhibition” value was 8.19%.

As to `CCCCCCCCCCCCCC(=O)OC(C)C`, the “activity change, negative = inhibition” value was 1.2%.

Take `Cc1cc(NS(=O)(=O)c2ccc(N)cc2)nc(C)n1`: the “activity change, negative = inhibition” value is -2.4%.

In the case of `C#C[C@]1(OC(C)=O)CC[C@H]2[C@@H]3CCC4=C/C(=N/O)CC[C@@H]4[C@H]3CC[C@@]21CC`, the “activity change, negative = inhibition” value is -1.24%.

With `C#C[C@]1(O)CC[C@H]2[C@@H]3[C@H](C)CC4=C(CCC(=O)C4)[C@H]3CC[C@@]21C`, the “activity change, negative = inhibition” value is 4.91%.

Take `CN1CCN(c2cc3c(cc2F)c(=O)c(C(=O)O)cn3-c2ccc(F)cc2)CC1`: the “activity change, negative = inhibition” value was 7.64%.

`Oc1ccc(Cl)cc1Cc1cc(Cl)ccc1O`: the Potency was 79.4 µM (active).

`CC(C)Cc1ccc(CC(=O)O)cc1`: the “activity change, negative = inhibition” value was 9.9%.

As to `CCN(CC)CCOC(=O)C1(c2ccccc2)CCCC1`, the “activity change, negative = inhibition” value was 2.63%.

Consider `CN1CCC(OC(c2ccccc2)c2ccccc2)CC1`, for which the “activity change, negative = inhibition” value is -3.84%.

For the compound `Cc1nc(-c2ccc(Cl)cc2)oc1COC(C)(C)C(=O)O`, the “activity change, negative = inhibition” value is -17.5%.

Take `CN(C)CCOC(=O)C(c1ccccc1)C1(O)CCCC1` (stereo not given): the “activity change, negative = inhibition” value is -2.07%.

As to `CC(=O)O[C@]1(C(C)=O)CC[C@H]2[C@@H]3C=C(Cl)C4=CC(=O)CC[C@]4(C)[C@H]3CC[C@@]21C`, the “activity change, negative = inhibition” value is 0.863%.

On to `CC(=O)O[C@H]1C[C@@H]2CC[C@@H]3[C@H](CC[C@@]4(C)[C@H]3C[C@H]([N+]3(C)CCCCC3)[C@@H]4OC(C)=O)[C@@]2(C)C[C@@H]1N1CCCCC1`, for which the “activity change, negative = inhibition” value was -8.8%.

For `CC[N+](C)(CC)CCOC(=O)C(O)(c1ccccc1)C1CCCCC1` (stereo not given), the “activity change, negative = inhibition” value was -6.25%.

As for `CC(C)CCCC(C)N` (stereo not given), the “activity change, negative = inhibition” value was -8.08%.

In the case of `CCOC(=O)Nc1ccc2c(c1)N(C(=O)CCN1CCOCC1)c1ccccc1S2`, the “activity change, negative = inhibition” value is 3.87%.

As for `NC1CCN(c2nc3c(cc2F)c(=O)c(C(=O)O)cn3-c2ccc(F)cc2F)C1` (stereo not given), the “activity change, negative = inhibition” value is -5.39%.

Turning to `CCC(Cc1c(I)cc(I)c(N)c1I)C(=O)O` (stereo not given), the “activity change, negative = inhibition” value was -1.17%.

As for `OC[C@H]1O[C@@H](Oc2ccc(O)cc2)[C@H](O)[C@@H](O)[C@@H]1O`, the “activity change, negative = inhibition” value was -1.92%.

Consider `CCNC(=O)/C=C/c1cccc(Br)c1`, for which the “activity change, negative = inhibition” value is 0.0506%.

Consider `Oc1ccccc1C=NCc1ccccc1`, for which the “activity change, negative = inhibition” value was -3.39%.

On to `CC(=C(CCOC(=O)C(C)C)SSC(CCOC(=O)C(C)C)=C(C)N(C=O)Cc1cnc(C)nc1N)N(C=O)Cc1cnc(C)nc1N`, for which the “activity change, negative = inhibition” value was -2.02%.
